Screening results: PubChem, several laboratories
Hits are enriched below; roughly 2.4% of the tested compounds scored in any of these assays.
Redox H2O2 prof = compounds producing H2O2 with reducing agent – biochemical, NIH compound library profiling, artefact control for MLSCN library redox annotation, primary screen; activation, % at 10 µM; actives 0.03% (n = 200,000); DTT-dependent redox cycling H2O2, phenol red/HRP absorbance; 100% = 100 µM peroxide control, 0% = buffer;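 active = activation of at least 50% relative to the plate's high and low controls in the primary single-dose screen; inactive = activation below 50%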;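 also: compound incubated with DTT at 0.8 mM final as the reducing agent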
PKD1 inh = blocks activity of human protein kinase D1; PKD1 kinase fluorescence polarization assay; inhibition, % (no concentration beside the values); AID 797; Q15139; actives 0.056% (n = 200,000); in the data active = inhibition above about 50%
WT yeast gro inh = growth inhibition of WT yeast, mitochondrial fusion screen. actives 2.1% (n = 190,000). mitochondrial fusion phenotypic screen, WT strain. inhibition, % at 10 µM; in the data active = inhibition above about 58%; tested in S. cerevisiae
TNF death inh = TNF-alpha cell death inhibition in Jurkat FADD-/- cells | Jurkat FADD-/- TNF necroptosis rescue, ATP luminescence, 24 h; 0 = TNF only, 100 = no-TNF cells | activation (protection from cell death), % at 10 µM | actives 0.068% (n = 220,000);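 active = activation, meaning protection from cell death, of at least 50% relative to plate controls; inactive = activation below 50%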;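 also: necroptosis triggered by 40 ng/mL TNF-alpha added together with compound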
PERK inh = inhibitors of human PERK kinase; CHO PERK-DD fusion, SEAP luminescence translation reporter; inhibition, % at 5.6 µM; actives 0.17% (n = 220,000); Q9NZJ5; AID 1416;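 active = inhibition above the mean inhibition of all tested compounds plus 3 SD, set separately per screening campaign, cut at about 2.9% in these data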;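 also: PERK kinase domain activated by AP20187 dimerizer at 100 nM; 0% = DMSO with dimerizer and 100% = rapamycin at 8.4 µM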
Target sequence (Q9NZJ5 whole entry, looked up, the tested form may be a part): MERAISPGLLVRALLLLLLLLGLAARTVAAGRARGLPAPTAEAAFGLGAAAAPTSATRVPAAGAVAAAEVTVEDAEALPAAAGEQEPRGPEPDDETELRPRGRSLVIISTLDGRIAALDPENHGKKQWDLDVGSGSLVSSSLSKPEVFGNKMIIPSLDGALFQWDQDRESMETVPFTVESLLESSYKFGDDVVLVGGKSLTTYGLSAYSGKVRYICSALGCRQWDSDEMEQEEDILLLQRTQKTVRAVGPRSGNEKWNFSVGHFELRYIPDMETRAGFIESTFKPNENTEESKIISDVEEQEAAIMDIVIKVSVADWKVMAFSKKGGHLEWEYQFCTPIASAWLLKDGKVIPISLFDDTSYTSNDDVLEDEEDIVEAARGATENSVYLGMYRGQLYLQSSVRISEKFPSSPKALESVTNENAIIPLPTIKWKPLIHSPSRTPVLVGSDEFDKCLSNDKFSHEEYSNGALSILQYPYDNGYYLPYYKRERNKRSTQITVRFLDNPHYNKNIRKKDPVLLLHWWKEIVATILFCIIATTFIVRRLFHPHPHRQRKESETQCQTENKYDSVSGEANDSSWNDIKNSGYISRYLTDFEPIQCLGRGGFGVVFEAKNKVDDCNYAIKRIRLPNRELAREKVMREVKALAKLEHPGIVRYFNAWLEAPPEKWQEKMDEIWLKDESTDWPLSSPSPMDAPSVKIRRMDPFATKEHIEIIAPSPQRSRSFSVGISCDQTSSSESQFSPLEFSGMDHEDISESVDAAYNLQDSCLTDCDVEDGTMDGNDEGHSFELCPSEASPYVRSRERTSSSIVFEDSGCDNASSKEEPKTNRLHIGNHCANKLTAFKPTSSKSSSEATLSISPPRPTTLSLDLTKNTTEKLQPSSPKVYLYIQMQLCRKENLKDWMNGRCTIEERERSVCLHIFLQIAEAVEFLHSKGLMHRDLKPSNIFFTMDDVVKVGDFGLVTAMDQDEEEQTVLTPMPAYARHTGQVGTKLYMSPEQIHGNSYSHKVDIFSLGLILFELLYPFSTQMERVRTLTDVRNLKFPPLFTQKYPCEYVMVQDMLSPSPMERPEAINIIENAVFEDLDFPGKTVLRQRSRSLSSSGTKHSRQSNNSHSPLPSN
zVAD death inh = blocks zVAD induced death of L929 cells; L929 zVAD necroptosis rescue, ATP luminescence, 24 h; with zVAD 60 µM; viability rescue, % at 10 µM; actives 0.38% (n = 220,000); AID 1377;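 active = activation, scaled between plate controls, above about 75%, limit read from the data; inactive = activation under that limit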;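 also: 0% = zVAD with DMSO and 100% = DMSO alone without zVAD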
Active calls of the source: *; · = no result shown.

SMILES	Redox H2O2 prof	PKD1 inh	WT yeast gro inh	TNF death inh	PERK inh	zVAD death inh
COc1ccccc1N1CCN(C2CCN(C(=O)COc3ccccc3)CC2)CC1	0	0	-6	1	0	1
COc1ccc(NC(=O)c2ccc(Cl)c(S(=O)(=O)N3CCc4ccccc4C3)c2)cn1	0	-2	58*	-11	0	3
CC(C)CNC(=S)N1CCN(C(c2ccccc2)c2ccccc2)CC1	0	-15	70*	2	0	2
O=C1NCN(c2ccccc2)C12CCN(CCCC(c1ccc(F)cc1)c1ccc(F)cc1)CC2	0	-5	73*	1	1	0
COc1cccc(Nc2nc(NCCO)c3ccccc3n2)c1	0	8	60*	-6	-2	5
Cc1[nH]c2ccccc2c1C(=O)COC(=O)c1ccc([N+](=O)[O-])s1	1	-1	98*	-3	0	0
COc1ccc(Cl)cc1-c1n[nH]c(=S)n1C1CCCCC1	0	3	-1	0	1	0
O=C(CCc1ccc(Oc2cc([N+](=O)[O-])cc([N+](=O)[O-])c2)cc1)N1CCCCCC1	0	6	66*	1	-1	1
CC1CCCN(C(=O)N2c3ccccc3Sc3ccccc32)C1 (stereo not drawn)	0	-15	69*	0	0	-1
Cc1ccc(N2CC(C(=O)Nc3c(C)n(C)n(-c4ccccc4)c3=O)CC2=O)cc1 (stereo not drawn)	0	-7	-19	1	0	2
c1ccc(-c2csc3ncnc(N4CCc5ccccc5C4)c23)cc1	0	2	70*	2	-1	2
Cc1ccc(-c2cc(N)n(-c3ccc(F)cc3)n2)cc1	-1	-2	20	14	3.4*	1
Cc1ccc(-c2nc(NCc3ccco3)c3ccccc3n2)cc1	·	-11	67*	1	0	0
COc1ccc(F)cc1C(=O)C1CCCN(Cc2ccc(Sc3nncn3C)o2)C1 (stereo not drawn)	-1	-5	5	1	0	-1
CC(NCC(O)COC1CCC(C(C)(C)C)CC1)c1ccccc1 (stereo not drawn)	-1	-3	72*	2	0	7
On1c(-c2ccccc2)nc2ccccc21	·	·	·	0	0	1
C/C(=N/NC(=O)c1cc(C)[nH]n1)c1ccco1	·	·	·	3	2	1
Cc1c(-c2ccccc2)[n+](=O)c2c(n1[O-])CCCC2	·	·	·	1	0	0
COC(=O)Cc1c(C)nc2nc(NCc3ccccc3OC)[nH]n2c1=O	1	2	2	0	-1	0
O=C(CCn1nnc2ccccc21)Nc1nnc(Cc2ccccc2)s1	0	3	67*	0	-1	0
Cc1cc(Nc2ccccc2)c2c([N+](=O)[O-])ccc(C)c2n1	0	7	71*	-2	1	-1
Cc1cc2nc(C)n(CCCNC(=O)Nc3cccc4ccccc34)c2cc1C	0	7	-9	-4	-1	0
CCC(C)n1c(=S)[nH]c2c(sc3ccc([N+](=O)[O-])cc32)c1=O (stereo not drawn)	0	10	68*	2	0	0
Cc1sc(-n2c(C)cc(/C=C3\SC(=S)NC3=O)c2C)c(C#N)c1C	-8	-20	77*	-6	0	0
Cc1ccc(NC2Sc3ccccc3NC2=O)cc1Cl (stereo not drawn)	·	·	·	1	0	0
SMILES	Redox H2O2 prof	PKD1 inh	WT yeast gro inh	TNF death inh	PERK inh	zVAD death inh
Cc1ccc2c(c1)C(C)CC(C)(C)N2C(=O)CN1CCN(C)CC1 (stereo not drawn)	·	·	·	1	1	-1
C=CCc1cccc(/C=N/NC(=O)CNc2cccc3ccccc23)c1O	0	-11	62*	-1	0	0
Cc1ccc(NC(=O)Nc2ncnc3nc[nH]c23)cc1	·	·	·	-7	1	29
O=C1CCC(=O)N1CCC(c1ccc(F)cc1)c1ccco1 (stereo not drawn)	-1	0	18	2	0	0
CCNC(=S)N/N=C/c1cccc(OCc2c(F)cccc2Cl)c1	0	3	69*	-1	0	1
Cn1nc(C(F)(F)F)c2cc(C(=O)Nc3ccc(F)cc3F)sc21	-3	0	-20	-2	0	0
CC(C1CC1)N(Cc1ccccc1)C(=S)Nc1cccc(C(F)(F)F)c1 (stereo not drawn)	0	-11	76*	1	0	-1
CCCCn1c(-c2csc3ccccc23)n[nH]c1=S	0	-1	26	-2	0	0
CCOc1ccc(N(CC(=O)Nc2cc(C)ccc2C)S(=O)(=O)c2c(C)[nH]c(=O)[nH]c2=O)cc1	·	·	·	0	1	0
CCC(C)Oc1nc2c(c(=O)n(C)c(=O)n2C)n1C (stereo not drawn)	·	·	·	0	1	0
COc1ccc(C(=O)c2sc3nc(C)cc(-c4cccs4)c3c2N)cc1OC	0	-4	24	1	-1	2
O=C1S/C(=C\c2ccc(O)c([N+](=O)[O-])c2)C(=O)N1c1ccccc1Cl	1	3	80*	-1	1	-2
CCSc1ncc(/C=N/Nc2ccccc2)n1C	3	17	71*	-3	0	0
COc1ccccc1-n1cnnc1SCc1csc(-c2ccccc2)n1	0	-3	3	-1	-1	-1
COCC(=O)N1CCCC(C(=O)c2ccc(-c3ccccc3)c(F)c2)C1 (stereo not drawn)	0	5	59*	-1	0	0
CC(NC(=O)Nc1ccc(Cl)c(Cl)c1)C(c1ccccc1)N1CCOCC1 (stereo not drawn)	0	5	75*	4	-1	4
CCCNC(=S)Nc1ccc(Oc2ccccc2)cc1	0	-4	-18	-5	0	0
COc1ccc(NC(=O)CCC2CCCCC2)cc1S(=O)(=O)N1CCCCC1	0	4	18	-4	-1	1
C=CCN=C(CC)C1=C(O)CCCC1=O	2	-6	-1	-2	1	0
CCC(C)NS(=O)(=O)c1ccc(OCC(=O)NCc2ccccn2)cc1 (stereo not drawn)	0	3	3	0	3.2*	-2
Clc1ccc(-c2cc3ccccc3nc2N2CCCC2)cc1	2	-5	70*	0	1	0
CC(Oc1ccc(Cl)cc1Cl)c1nc(-c2ccc(NC(=O)c3ccccn3)cc2)no1 (stereo not drawn)	-3	-4	18	-9	0	0
